# Laboratory results taken from the supplement of paper PMC8728848.
# About 410 targets per protein were measured; listed, in parts, are those with the strongest signals and a random draw of the rest.
# B1: Intelectin-1a (Mus musculus) (protein)
# chain: AEWSHPQFEKAEENLDTNRWGNSFFSSLPRSCKEIKQEHTKAQDGLYFLRTKNGVIYQTFCDMTTAGGGWTLVASVHENNMRGKCTVGDRWSSQQGNRADYPEGDGNWANYNTFGSAEAATSDDYKNPGYFDIQAENLGIWHVPNKSPLHNWRKSSLLRYRTFTGFLQHLGHNLFGLYKKYPVKYGEGKCWTDNGPALPVVYDFGDARKTASYYSPSGQREFTAGYVQFRVFNNERAASALCAGVRVTGCNTEHHCIGGGGFFPEGNPVQCGDFASFDWDGYGTHNGYSSSRKITEAAVLLFYR
# Experiments:
# Assay in all cases: glycan array binding signal (z-score within array); higher = stronger binding
# Conditions in all cases: glycan notation: IUPAC condensed, linker removed
# [1] = molecular target: Fuc(a1-2)Gal(b1-3)GlcNAc(b1-2)Man(a1-3)[Fuc(a1-2)Gal(b1-3)GlcNAc(b1-2)Man(a1-6)]Man(b1-4)GlcNAc(b1-4)[Fuc(a1-6)]GlcNAc
# How it was run: (§1)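 Arrays were curated from the Consortium for Functional Glycomics database, 3228 in total, and kept only where the protein sequence was available. Binding is expressed as a within-array Z-score. This score was averaged across arrays of the same protein sequence at different concentrations or buffers and across linkers, and negative values can be read as non-binding.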
# [2] = molecular target: Fuc(a1-2)Gal(b1-3)GlcNAc(b1-3)GalNAc
# How it was run: as §1
# [3] = molecular target: Fuc(a1-2)Gal(b1-3)[Fuc(a1-4)]GlcNAc(b1-2)Man(a1-3)[Fuc(a1-2)Gal(b1-3)[Fuc(a1-4)]GlcNAc(b1-2)Man(a1-6)]Man(b1-4)GlcNAc(b1-4)GlcNAc
# How it was run: as §1
# [4] = molecular target: Fuc(a1-2)Gal(b1-4)GlcNAc(b1-2)Man
# How it was run: as §1
# [5] = molecular target: Fuc(a1-2)Gal(b1-4)GlcNAc(b1-2)Man(a1-3)[Fuc(a1-2)Gal(b1-4)GlcNAc(b1-2)Man(a1-6)]Man(b1-4)GlcNAc(b1-4)GlcNAc
# How it was run: as §1
# [6] = molecular target: Fuc(a1-2)Gal(b1-4)GlcNAc(b1-3)[Fuc(a1-2)Gal(b1-4)GlcNAc(b1-6)]GalNAc
# How it was run: as §1
# [7] = molecular target: Fuc(a1-2)Gal(b1-4)[Fuc(a1-3)]GlcNAc(b1-3)Gal(b1-4)[Fuc(a1-3)]GlcNAc
# How it was run: as §1
# Fuc(a1-2)Gal6S(b1-4)Glc = molecular target: Fuc(a1-2)Gal6S(b1-4)Glc
# How it was run: as §1
# [8] = molecular target: Fuc(a1-2)[Gal(a1-3)]Gal(b1-3)GlcNAc(b1-2)Man(a1-3)[Fuc(a1-2)[Gal(a1-3)]Gal(b1-3)GlcNAc(b1-2)Man(a1-6)]Man(b1-4)GlcNAc(b1-4)GlcNAc
# How it was run: as §1
# [9] = molecular target: Fuc(a1-2)[Gal(a1-3)]Gal(b1-3)GlcNAc(b1-2)Man(a1-3)[Fuc(a1-2)[Gal(a1-3)]Gal(b1-3)GlcNAc(b1-2)Man(a1-6)]Man(b1-4)GlcNAc(b1-4)[Fuc(a1-6)]GlcNAc
# How it was run: as §1
# [10] = molecular target: Fuc(a1-2)[Gal(a1-3)]Gal(b1-4)GlcNAc(b1-2)Man(a1-3)[Fuc(a1-2)[Gal(a1-3)]Gal(b1-4)GlcNAc(b1-2)Man(a1-6)]Man(b1-4)GlcNAc(b1-4)GlcNAc
# How it was run: as §1
# [11] = molecular target: Fuc(a1-2)[GalNAc(a1-3)]Gal
# How it was run: as §1
# [12] = molecular target: Fuc(a1-2)[GalNAc(a1-3)]Gal(b1-3)GlcNAc(b1-2)Man(a1-3)[Fuc(a1-2)[GalNAc(a1-3)]Gal(b1-3)GlcNAc(b1-2)Man(a1-6)]Man(b1-4)GlcNAc(b1-4)GlcNAc
# How it was run: as §1
# [13] = molecular target: Fuc(a1-3)[Gal(b1-4)]GlcNAc(b1-6)[Neu5Ac(a2-3)Gal(b1-3)]GalNAc
# How it was run: as §1
# [14] = molecular target: Fuc(a1-3)[GalNAc3S(b1-4)]GlcNAc
# How it was run: as §1
# [15] = molecular target: Gal(a1-3)Gal(b1-3)GlcNAc(b1-2)Man(a1-3)[Gal(a1-3)Gal(b1-3)GlcNAc(b1-2)Man(a1-6)]Man(b1-4)GlcNAc(b1-4)GlcNAc
# How it was run: as §1
# [16] = molecular target: Gal(a1-3)Gal(b1-3)GlcNAc(b1-3)GalNAc
# How it was run: as §1
# [17] = molecular target: Gal(a1-3)Gal(b1-4)[Fuc(a1-3)]GlcNAc(b1-2)Man(a1-3)[Gal(a1-3)Gal(b1-4)[Fuc(a1-3)]GlcNAc(b1-2)Man(a1-6)]Man(b1-4)GlcNAc(b1-4)GlcNAc
# How it was run: as §1
# [18] = molecular target: Gal(b1-3)GlcNAc(b1-3)Gal(b1-4)GlcNAc(b1-6)[Gal(b1-3)GlcNAc(b1-3)]Gal(b1-4)Glc
# How it was run: as §1
# [19] = molecular target: Gal(b1-3)[Neu5Ac(a2-6)]GlcNAc(b1-6)Gal(b1-4)Glc
# How it was run: as §1
# Gal3S(b1-3)GlcNAc = molecular target: Gal3S(b1-3)GlcNAc
# How it was run: as §1
# Gal3S(b1-4)Glc = molecular target: Gal3S(b1-4)Glc
# How it was run: as §1
# Gal4S(b1-4)GlcNAc = molecular target: Gal4S(b1-4)GlcNAc
# How it was run: as §1
# Gal6S(b1-4)Glc6S = molecular target: Gal6S(b1-4)Glc6S
# How it was run: as §1
# [20] = molecular target: GalNAc(a1-3)Fuc(a1-2)Gal(b1-4)GlcNAc(b1-3)[GalNAc(a1-3)Fuc(a1-2)Gal(b1-4)GlcNAc(b1-6)]GalNAc
# How it was run: as §1
# GalNAc(b1-3)Gal = molecular target: GalNAc(b1-3)Gal
# How it was run: as §1
# [21] = molecular target: Glc(a1-6)Glc(a1-6)Glc(a1-6)Glc
# How it was run: as §1
# GlcA(b1-3)Gal = molecular target: GlcA(b1-3)Gal
# How it was run: as §1
# [22] = molecular target: GlcNAc(a1-4)Gal(b1-4)GlcNAc(b1-3)Gal(b1-4)[Fuc(a1-3)]GlcNAc(b1-3)Gal(b1-4)[Fuc(a1-3)]GlcNAc
# How it was run: as §1
# [23] = molecular target: GlcNAc(b1-3)Gal(b1-3)GalNAc
# How it was run: as §1
binder,measurement,setting,value
B1,glycan array binding signal (z-score),[1],-0.492
same,glycan array binding signal (z-score),[2],2.92
same,glycan array binding signal (z-score),[3],2.9
same,glycan array binding signal (z-score),[4],1.06
same,glycan array binding signal (z-score),[5],-0.329
same,glycan array binding signal (z-score),[6],-0.517
same,glycan array binding signal (z-score),[7],-1.05
same,glycan array binding signal (z-score),Fuc(a1-2)Gal6S(b1-4)Glc,1.88
same,glycan array binding signal (z-score),[8],0.954
same,glycan array binding signal (z-score),[9],3.73
same,glycan array binding signal (z-score),[10],-0.423
same,glycan array binding signal (z-score),[11],0.968
same,glycan array binding signal (z-score),[12],0.792
same,glycan array binding signal (z-score),[13],-0.328
same,glycan array binding signal (z-score),[14],0.115
same,glycan array binding signal (z-score),[15],2.64
same,glycan array binding signal (z-score),[16],-0.09
same,glycan array binding signal (z-score),[17],2.76
same,glycan array binding signal (z-score),[18],2.74
same,glycan array binding signal (z-score),[19],0.312
same,glycan array binding signal (z-score),Gal3S(b1-3)GlcNAc,-0.392
same,glycan array binding signal (z-score),Gal3S(b1-4)Glc,-0.304
same,glycan array binding signal (z-score),Gal4S(b1-4)GlcNAc,-0.354
same,glycan array binding signal (z-score),Gal6S(b1-4)Glc6S,-0.38
same,glycan array binding signal (z-score),[20],1.24
same,glycan array binding signal (z-score),GalNAc(b1-3)Gal,-0.938
same,glycan array binding signal (z-score),[21],-0.709
same,glycan array binding signal (z-score),GlcA(b1-3)Gal,0.662
same,glycan array binding signal (z-score),[22],5.84
same,glycan array binding signal (z-score),[23],-0.724
